Assay outcomes deposited in PubChem by National Center for Advancing Translational Sciences (NCATS).
Most compounds without a hit are left out; they make up all but 6% or so of the library.
Tau fil binding – binds recombinant human tau filaments; Potency, µM (top dose mostly 57.1 µM), for inactives: at the top dose activity change, negative = inhibition; 2% of 71,000 active; recombinant tau filaments, thioflavin S fluorescence, 15 h; filaments grown with octadecylsulfate alongside compound;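 further: actives lower thioflavin S fluorescence by blocking filaments or displacing dye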
Target sequence (P10636 whole entry, looked up): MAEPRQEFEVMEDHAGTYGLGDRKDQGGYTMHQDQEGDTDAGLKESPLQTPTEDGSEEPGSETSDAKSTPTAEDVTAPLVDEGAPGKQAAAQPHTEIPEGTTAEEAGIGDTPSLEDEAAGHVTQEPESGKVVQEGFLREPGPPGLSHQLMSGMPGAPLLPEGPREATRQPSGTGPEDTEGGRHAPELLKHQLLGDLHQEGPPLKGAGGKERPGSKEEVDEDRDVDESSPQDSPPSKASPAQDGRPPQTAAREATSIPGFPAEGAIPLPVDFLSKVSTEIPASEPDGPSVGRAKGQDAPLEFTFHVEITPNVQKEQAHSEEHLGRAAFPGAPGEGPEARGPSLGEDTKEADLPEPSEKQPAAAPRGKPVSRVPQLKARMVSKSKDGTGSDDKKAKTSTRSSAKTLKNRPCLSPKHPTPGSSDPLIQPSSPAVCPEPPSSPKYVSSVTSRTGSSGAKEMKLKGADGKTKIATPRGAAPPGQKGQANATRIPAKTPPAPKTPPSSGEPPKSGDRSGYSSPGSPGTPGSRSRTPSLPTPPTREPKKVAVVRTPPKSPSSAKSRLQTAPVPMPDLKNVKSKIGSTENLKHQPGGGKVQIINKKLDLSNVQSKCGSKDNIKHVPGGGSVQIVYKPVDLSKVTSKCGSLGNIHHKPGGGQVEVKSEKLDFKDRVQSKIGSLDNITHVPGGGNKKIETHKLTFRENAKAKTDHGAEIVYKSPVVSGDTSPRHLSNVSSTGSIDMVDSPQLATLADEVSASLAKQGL
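Tau 2 uM in ThS buffer dispensed; compound added; 60 uM ODS added (finals 1 uM tau, 30 uM ODS); 15 h 37 C; fluor ex450/em510.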
Pol III holo inh – blocks replication by bacterial DNA polymerase III holoenzyme; reconstituted DNA polymerase III holoenzyme replication, biochemical; 0.25% of 71,000 active; AID 603; Potency, µM (top dose mostly 57.1 µM), for inactives: at the highest dose activity change, negative = inhibition
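Reconstituted *E. coli* holoenzyme (0.35 nM Pol III, 1 nM beta, 154 nM SSB, 2 nM primase) was preincubated with compound for 15 min at RT. Synthesis on 1.4 nM ssM13Gori ran 35 min, then was stopped with PicoGreen/EDTA and read as dsDNA fluorescence.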
FLuc inh – blocks Photinus pyralis firefly luciferase activity | P08659 | Potency, µM (highest dose often 57.1 µM), for the others: at the top dose activity change, negative = inhibition, usual class: inhibitors | 2.2% of 72,000 active | purified firefly luciferase, luminescence, 8 min; further: nearly all actives have a fitted effect of over 40% in size
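Compounds were tested as concentration series (qHTS) against purified P. pyralis luciferase with luciferin and 10 uM ATP in 50 mM imidazole pH 7.2, 50 mM KCl, 7 mM MgCl2, 0.01% Tween 20, 0.05% BSA. Luminescence was read after 8 min at ambient temperature.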
PK Bst – modulators of Bacillus stearothermophilus pyruvate kinase. purified pyruvate kinase, luminescence ATP production; ribose 5-phosphate activator present at AC10. Potency, µM. 1.2% of 51,000 active; in the data active means potency below about 11 µM; inconclusive means mostly about 12 µM to 25 µM;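 the screen sought inhibitors and activators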;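 further: scaled between full activation by ribose 5 phosphate and full inhibition by luteolin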
ERK AVP block – vasopressin-driven ERK pathway inhibition; HEK293-V1b, vasopressin-stimulated pERK AlphaScreen; Potency, µM (highest dose often 57.5 µM), inactives show at the top dose activity, negative = inhibition, usual class: inhibitors; 0.99% of 72,000 active; AID 995; further: nearly all actives have a fitted effect of over 55% in size
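Phosphorylated ERK1/2 detected via AlphaScreen bead proximity in lysates of V1b-expressing HEK293 cells given 25 nM vasopressin for 5 min after 30 min compound exposure (37 °C). AC50 from Hill equation; basal DMSO 0%, vasopressin 100%.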
ALOX15 inhib – inhibitors of human 15-lipoxygenase (ALOX15) | P16050 | purified 15hLO-1, xylenol orange hydroperoxide absorbance | Potency, µM (top dose mostly 57.1 µM), inactives show at the top dose activity change, negative = inhibition, hits mostly inhibitors | 1.4% of 74,000 active | AID 887; further: nearly all actives have a fitted effect of over 55% in size
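40 nM 15hLO-1 + cpd, 15 min RT; start w/ 50 uM AA (final), 6 min RT; stop/detect w/ 200 uM XO + 300 uM Fe(II) in 50 mM H2SO4, 30 min; A573/A405. Buffer 25 mM Hepes pH 7.5, 0.01% Triton X-100. No-enzyme wells as negative control.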
The depositor's hits bear a star; i = inactive; ? = inconclusive; · = no result shown; [ ] = another dose, or the depositor's remark. Unless noted, the call rests on the fitted dose curve; in most records, active means well fitted curve in the direction sought with a large enough effect; inconclusive means small, poorly fitted or top-dose-only effect, or another doubt; inactive means no such curve, though single readings can be large; an effect the other way counts as inactive or inconclusive. Unless noted, on the % scale 0 is the no-effect control and ±100 the full control effect; potency means the concentration at half of the fitted maximal effect.

SMILES | Tau fil binding | Pol III holo inh | FLuc inh | PK Bst | ERK AVP block | ALOX15 inhib
COc1ccccc1NS(=O)(=O)c1cccc2cccnc12 | -20.4% | -5.0% | 3.7% | · | · | -0.2%
COC(=O)C1=C(C)NC(C)=C([N+](=O)[O-])[C@@H]1c1ccccc1C(F)(F)F | 31.6µM* | 1.8% | 3.98µM* | · | 18.5% | -3.2%[25.6 µM]
Cn1cccc1C(=O)N1CCC2(CCCN(c3ncccn3)C2)CC1 | -13.9% | -3.5% | 2.1%[11.4 µM] | · | -7.9% | -9.9%
Cc1cc2nnc(SC3CCOC3=O)n2c2ccccc12 (configuration not stated) | 12.1% | -6.2% | -2.5% | >57 | 15.8µM* | -9.6%
CC(=O)OC/C=C(C)/C=C/C=C(C)/C=C/C1=C(C)CCCC1(C)C | -1.2% | 0.6% | · | · | 2.7% | -13.7%
CN(C)c1ccc(NC(=O)c2cccc(N3C(=O)CCC3=O)c2)cc1 | -10.5% | 4.5% | 12.6µM* | · | -19.2% | -25.7%
COc1ccc(OC)c(S(=O)(=O)Nc2ccc(C(N)=O)cc2)c1 | -2.2% | -7.9% | -0.1% | >57 | -13.4% | 3.1%
COc1ccccc1CNC(=O)CCCN1C(=O)COc2ccc(C)cc21 | 8.3% | -3.7% | 0.9% | >57 | -15.7% | 1.7%
Cc1ccc(-c2nnn(CC(=O)N(CC(=O)NCc3ccccc3)c3cccc(C)c3C)n2)o1 | 5.7% | 2.7% | -2.2% | 4.38* | 31.9% | ?
c1cnc2c(SCc3ccc(-c4nnco4)cc3)cccc2c1 | 271.3% | -4.6% | -14.2% | 2.45* | -13.8% | 0.5%
O=C(Nc1ccccn1)c1ccc(NC(=O)c2ccco2)cc1 | -2.8% | -4.6% | 25.1µM* | i | 11.7% | -12.6%
COC(=O)c1ccc2c(c1)NC(=O)C(N1CCCC1)S2 (configuration not stated) | -0.4% | -2.2% | -5.9% | >57 | -18.2% | -7.4%
CC(C)Nc1ncnc2c1cnn2-c1ccccc1 | 2.6% | -7.7% | 7.94µM* | · | · | 4.3%
c1ccc(C2=Nn3c(nnc3-c3cc(-c4ccccc4)n[nH]3)SC2)cc1 | 209.5% | -6.3% | ? | >11.4 | 25.1µM* | ?
CNc1ccccc1-c1nc2ccccc2n(C)c1=O | · | · | 1.0%[25.5 µM] | >25.6 | · | ·
Cc1ccccc1Nc1ncnc2c1cnn2-c1ccccc1 | -10.4% | 6.5% | 12.6µM* | · | · | -4.3%
Cn1nc(C(=O)Nc2sccc2C(N)=O)ccc1=O | 25.1µM* | -10.8% | -3.7% | · | -23.7% | 0.8%
CCc1cc(=O)oc2cc(C)c(CN3CCCC3)c(O)c12 | · | · | 2.5%[25.5 µM] | >25.6 | · | ·
COc1cccc(N2CCN(Cc3nc(N)nc(Nc4ccccc4)n3)CC2)c1 | -11.8% | 8.7% | 5.8% | >57 | -23.5% | 26.1%
CC(=O)n1c2ccccc2c2c1c1ccccc1n2C | 30.7% | -7.5% | 1.0% | · | -25.9% | 4.8%
CC(C)CO/N=C1/C[C@@H](O)[C@@H](O)[C@@H]2[C@@H]3C(=O)N(Cc4ccc5c(c4)OCO5)C(=O)[C@H]3CC[C@H]12 | · | · | -0.1%[11.4 µM] | · | 16.4%[11.5 µM] | 1.2%[11.4 µM]
CC(C)c1ccc(C(=O)Nc2ccc(N3CCOCC3)cc2)cc1 | 71.5% | 2.1% | -9.1% | · | -15.3% | 7.0%
CCOC(=O)c1[nH]cc(-c2ccccc2)c1N1CCOCC1 | -5.1% | -0.9% | 2.9% | >57 | 5.4% | 25.1µM*
O=C(OC1Cc2c(O)cc(O)cc2OC1c1cc(O)c(O)c(O)c1-c1c(C2Oc3cc(O)cc(O)c3CC2OC(=O)c2cc(O)c(O)c(O)c2)cc(O)c(O)c1O)c1cc(O)c(O)c(O)c1 (configuration not stated) | · | · | · | · | -29.9% | ?
CCC1CCCCN1c1nc(-c2ccncc2)nc2ccccc12 (configuration not stated) | · | · | 0.2%[25.5 µM] | >25.6 | · | ·
SMILES | Tau fil binding | Pol III holo inh | FLuc inh | PK Bst | ERK AVP block | ALOX15 inhib
COCCn1c(COc2ccc(C)cc2)nc2ccccc21 | -9.3% | 1.4% | 12.6µM* | i | 12.0% | 5.7%
CCCN1CCC(NC(=O)Nc2ccc(OC)c(OC)c2)CC1 | 3.9% | 1.4% | 0.8% | >57 | -0.7% | -0.1%
C=C1CC[C@H]2C(C)(C)[C@H](O)CC[C@]2(C)[C@@H]1COc1ccc2ccc(=O)oc2c1 | ? | -5.8% | 0.5%[11.4 µM] | · | · | ·
Cc1ccc(-c2nc(-c3cccnc3)no2)c(C)c1 | 0.4% | -4.0% | 12.6µM* | ? | 2.6% | 2.2%
Cc1ccc2oc(-c3ccc(NC(=O)c4cccnc4)cc3)nc2c1 | 133.8% | -2.5% | -10.8% | · | -17.8% | -2.1%
Cc1nc(NC2CCCCC2)c2nc(-c3ccccc3)n(CCCN3CCCCC3C)c2n1 (configuration not stated) | 61.9% | -4.4% | · | · | -7.8% | 7.3%
CCN(CC)CCCCNC(=O)c1ccc(Cc2nc3ccccc3[nH]2)cc1 | · | · | · | · | · | 0.9%
Oc1ccc(Nc2nc(-c3ccc(O)cc3)cs2)cc1 | ? | -2.2% | 15.8µM* | 7.96* | -19.0% | ?
